Assay results taken from PubChem BioAssay AID1159580 (chemical genetic matrix, 2015).
Several values for one entry are separate records, joined by “and”; a condition that tells them apart may be missing. Equal values may be shown once. Out of some 5,500 compounds screened, about 2,000 (36%) were called active. Not shown: some 18% with an inconclusive outcome. Cut-off read from the data, not from the text of the source: active = normalized growth mostly below about 0.91 (no sharp cut-off); inconclusive = no clear call, values can overlap the other calls; inactive = mostly above about 0.92. Some of the results follow.

Assay: chemical genetic growth profiling, strain panel (AID 1159580);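 note: tested at 20 µM; growth read once vehicle control cultures reached saturation at 30 °C; 1 = growth at the plate median or of vehicle wells; lower values mean less growth of the strain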
Settings: growth OD

Measured: normalized growth

CC(=O)OCC(COC(C)=O)OC(C)=O
inactive: S. cerevisiae deletion strains, locus YAL013W, strain DEP1, active compounds read low 1.01 | S. cerevisiae deletion strains, locus YBR021W, strain FUR4, active compounds read low 1.02 | S. cerevisiae deletion strains, locus YBR229C, strain ROT2, active compounds read low 1 | S. cerevisiae deletion strains, locus YCL029C, strain bik1, active compounds read low 1.03 | S. cerevisiae deletion strains, locus YDL035C, strain GPR1, active compounds read low 1.02 | S. cerevisiae deletion strains, locus YDL074C, strain BRE1, active compounds read low 1.02 | S. cerevisiae deletion strains, locus YDL101C, strain DUN1, active compounds read low 1.02 | S. cerevisiae deletion strains, locus YDL134C, strain PPH21, active compounds read low 1.01 | S. cerevisiae deletion strains, locus YDL185W, strain tfp1, active compounds read low 1.01 | S. cerevisiae deletion strains, locus YDL192W, strain arf1, active compounds read low 1.02 | S. cerevisiae deletion strains, locus YDR101C, strain arx1, active compounds read low 1 | S. cerevisiae deletion strains, locus YDR150W, strain NUM1, active compounds read low 1.01 | S. cerevisiae deletion strains, locus YDR162C, strain NBP2, active compounds read low 1.01 | S. cerevisiae deletion strains, locus YDR318W, strain mcm21, active compounds read low 1.01 | S. cerevisiae deletion strains, locus YDR388W, active compounds read low 1.01 | S. cerevisiae deletion strains, locus YDR502C, strain sam2, active compounds read low 1 | S. cerevisiae deletion strains, locus YEL061C, strain CIN8, active compounds read low 1.01 | S. cerevisiae deletion strains, locus YER110C, active compounds read low 1.01 | S. cerevisiae deletion strains, locus YER155C, strain BEM2, active compounds read low 0.999 | S. cerevisiae deletion strains, locus YER167W, strain BCK2, active compounds read low 1.01 | S. cerevisiae deletion strains, locus YGL078C, strain dbp3, active compounds read low 1.01 | S. cerevisiae deletion strains, locus YGL086W, strain mad1, active compounds read low 1 | S. cerevisiae deletion strains, locus YGL248W, strain PDE1, active compounds read low 1.01 | S. cerevisiae deletion strains, locus YGR078C, strain PAC10, active compounds read low 1.02 | S. cerevisiae deletion strains, locus YGR135W, strain pre9, active compounds read low 1.01 | S. cerevisiae deletion strains, locus YGR229C, strain SMI1, active compounds read low 1.02 | S. cerevisiae deletion strains, locus YGR252W, strain gcn5, active compounds read low 0.969 | S. cerevisiae deletion strains, locus YHR030C, strain SLT2, active compounds read low 1.01 and 0.958 | S. cerevisiae deletion strains, locus YHR079C, strain IRE1 (second series), active compounds read low 1.01 | S. cerevisiae deletion strains, locus YHR079C, strain IRE1, active compounds read low 0.989 | S. cerevisiae deletion strains, locus YHR094C, strain hxt1, active compounds read low 1.01 | S. cerevisiae deletion strains, locus YHR129C, strain ARP1, active compounds read low 1.01 | S. cerevisiae deletion strains, locus YHR200W, strain rpn10, active compounds read low 1.01 | S. cerevisiae deletion strains, locus YIL066C, strain RNR3, active compounds read low 1.03 | S. cerevisiae deletion strains, locus YIL073C, strain SPO22, active compounds read low 1.02 | S. cerevisiae deletion strains, locus YIL125W, strain kgd1, active compounds read low 1 | S. cerevisiae deletion strains, locus YIR030C, strain dcg1, active compounds read low 1.01 | S. cerevisiae deletion strains, locus YJL095W, strain BCK1, active compounds read low 1.02 and 0.962 | S. cerevisiae deletion strains, locus YJL134W, strain LCB3, active compounds read low 1.01 | S. cerevisiae deletion strains, locus YJL168C, strain set2, active compounds read low 1.01 | S. cerevisiae deletion strains, locus YJL187C, strain SWE1 (second series), active compounds read low 1.03 | S. cerevisiae deletion strains, locus YJR043C, strain POL32, active compounds read low 1.02 | S. cerevisiae deletion strains, locus YJR066W, strain TOR1, active compounds read low 0.936 | S. cerevisiae deletion strains, locus YJR075W, strain HOC1, active compounds read low 1.03 | S. cerevisiae deletion strains, locus YKL009W, strain mrt4, active compounds read low 1.02 | S. cerevisiae deletion strains, locus YKL068W, active compounds read low 1 | S. cerevisiae deletion strains, locus YKL085W, strain MDH1 (second series), active compounds read low 1.01 | S. cerevisiae deletion strains, locus YKL085W, strain MDH1, active compounds read low 1.01 | S. cerevisiae deletion strains, locus YKL190W, strain CNB1, active compounds read low 1.01 | S. cerevisiae deletion strains, locus YKR001C, strain vps1, active compounds read low 1.02 | S. cerevisiae deletion strains, locus YLR039C, strain RIC1, active compounds read low 0.991 | S. cerevisiae deletion strains, locus YLR058C, strain SHM2, active compounds read low 1.01 | S. cerevisiae deletion strains, locus YLR102C, strain apc9, active compounds read low 0.997 | S. cerevisiae deletion strains, locus YLR113W, strain HOG1, active compounds read low 1 | S. cerevisiae deletion strains, locus YLR262C, strain YPT6, active compounds read low 1.03 | S. cerevisiae deletion strains, locus YLR268W, strain sec22, active compounds read low 1.03 | S. cerevisiae deletion strains, locus YLR330W, strain CHS5, active compounds read low 1.02 | S. cerevisiae deletion strains, locus YLR342W, strain FKS1 (second series), active compounds read low 1.01 | S. cerevisiae deletion strains, locus YLR371W, strain rom2, active compounds read low 1.01 | S. cerevisiae deletion strains, locus YLR418C, strain cdc73, active compounds read low 1.02 | S. cerevisiae deletion strains, locus YML016C, strain PPZ1, active compounds read low 1.01 | S. cerevisiae deletion strains, locus YML032C, strain rad52, active compounds read low 1.03 | S. cerevisiae deletion strains, locus YML124C, strain tub3, active compounds read low 1 | S. cerevisiae deletion strains, locus YMR078C, strain ctf18, active compounds read low 1.01 | S. cerevisiae deletion strains, locus YMR223W, strain ubp8, active compounds read low 1 | S. cerevisiae deletion strains, locus YMR263W, strain SAP30, active compounds read low 1.02 | S. cerevisiae deletion strains, locus YMR307W, strain GAS1, active compounds read low 0.998 | S. cerevisiae deletion strains, locus YNL067W, strain RPL9B, active compounds read low 1.03 | S. cerevisiae deletion strains, locus YNL128W, strain TEP1, active compounds read low 1.02 | S. cerevisiae deletion strains, locus YNL153C, strain GIM3, active compounds read low 1.02 | S. cerevisiae deletion strains, locus YNL183C, strain NPR1, active compounds read low 0.949 | S. cerevisiae deletion strains, locus YNL233W, strain BNI4, active compounds read low 1.01 | S. cerevisiae deletion strains, locus YNL250W, strain rad50, active compounds read low 1 | S. cerevisiae deletion strains, locus YNL271C, strain bni1, active compounds read low 1.02 | S. cerevisiae deletion strains, locus YNL298W, strain CLA4, active compounds read low 1.02 | S. cerevisiae deletion strains, locus YNL307C, strain MCK1, active compounds read low 1.01 | S. cerevisiae deletion strains, locus YNL322C, strain KRE1, active compounds read low 1.01 | S. cerevisiae deletion strains, locus YNR052C, strain pop2, active compounds read low 1.01 | S. cerevisiae deletion strains, locus YOL006C, strain TOP1, active compounds read low 1.05 | S. cerevisiae deletion strains, locus YOL012C, strain htz1 1.07 | S. cerevisiae deletion strains, locus YOL147C, strain pex11, active compounds read low 1.01 | S. cerevisiae deletion strains, locus YOR061W, strain CKA2, active compounds read low 1.01 | S. cerevisiae deletion strains, locus YOR069W, strain VPS5, active compounds read low 1.01 | S. cerevisiae deletion strains, locus YOR136W, strain idh2, active compounds read low 1.01 | S. cerevisiae deletion strains, locus YOR144C, strain elg1, active compounds read low 0.998 | S. cerevisiae deletion strains, locus YOR184W, strain ser1, active compounds read low 1.02 | S. cerevisiae deletion strains, locus YOR231W, strain MKK1, active compounds read low 0.993 | S. cerevisiae deletion strains, locus YOR316C, strain cot1, active compounds read low 1.01 | S. cerevisiae deletion strains, locus YPL055C, strain LGE1, active compounds read low 1.06 | S. cerevisiae deletion strains, locus YPL241C, strain CIN2, active compounds read low 1.01 | S. cerevisiae deletion strains, locus YPL256C, strain CLN2, active compounds read low 0.989 | S. cerevisiae deletion strains, locus YPR119W, strain clb2, active compounds read low 1.01 | S. cerevisiae deletion strains, locus YPR141C, strain kar3, active compounds read low 1.01 | S. cerevisiae deletion strains, locus YPR163C, strain tif3, active compounds read low 1.02 | S. cerevisiae deletion strains, locus YPR167C, strain met16, active compounds read low 1.01 | S. cerevisiae deletion strains, strain wtn01, active compounds read low 1.04 | S. cerevisiae strains, strain wild type, active compounds read low 1.02
